Records with an inconclusive call do not appear. Unmarked numbers belong to inactive results. The call rests on the fitted dose curve; in most records, active means well fitted cell-killing curve with a large enough effect in the repeat runs; inconclusive means weak or mixed curves, or effect the other way; inactive means flat fitted curve, though single readings scatter.
On the % scale 0 is the no-effect control and ±100 the full control effect.

This experiment can be described thus: qHTS assay to identify small molecule agonists of the estrogen receptor beta (ER-beta) signaling pathway - cell viability counter screen (AID 1259380). Further: nearly all actives have a fitted effect of over 30% in size. To be noted: ER-beta-bla HEK293T viability, CellTiter-Glo luminescence, 16 h; series mostly up to 92.4 µM; activity change, negative = cytotoxicity: at the top concentration. The source says:
National Center for Advancing Translational Sciences [NCATS]
NIH Chemical Genomics Center [NCGC]
U.S. Environmental Protection Agency [EPA]
National Institutes of Environmental Health Sciences [NIEHS]
National Toxicology Program [NTP]
U.S. Food and Drug Administration [FDA]
Estrogen receptor (ER), a nuclear hormone receptor, plays an important role in development, metabolic homeostasis and reproduction. Two subtypes of ER, ER-alpha and ER-beta, have similar expression patterns with some uniqueness in both types. Endocrine disrupting chemicals (EDCs) and their interactions with steroid hormone receptors like ER causes disruption of normal endocrine function. To identify the compounds that activate ER signaling, an ER beta-UAS-bla GripTite cell line (Life Technologies, Madison, WI, USA) containing a beta-lactamase reporter gene under the control of an UAS response element was used to screen Tox21 10K compound library. The cytotoxicity of the Tox21 compound library against the ER-beta-bla cell line was tested in parallel by measuring the cell viability using CellTiter-Glo assay in the same wells.
Tox21 Assay Protocol Summary:
ER-beta-UAS-bla HEK293T cells were dispensed at 2,000 cells/5 uL of assay medium containing 2% charcoal stripped FBS per well into black wall/clear-bottom 1536-well plates using a Multidrop Combi (ThermoFisher Scientific, Waltham, MA) dispenser. After the assay plates were incubated at a 37C and 5% CO2 for 6 hr, 23 nL of compounds dissolved in DMSO, positive controls or DMSO only was transferred to the assay plate by a Pintool station (Kalypsys, San Diego, CA). The plates were incubated at 37C and 5% CO2 for 16 hr. Then 1 uL of LiveBLAzerTM B/G FRET substrate was added using a BioRAPTR FRD (Flying Reagent Dispenser, Aurora Discovery, San Diego, CA) and then the plates were incubated at room temperature for 2 hours, and fluorescence intensity was measured by an Envision plate reader (PerkinElmer, Shelton, CT). For cell viability readout that measures cytotoxicity, 4 uL/well of CellTiter-Glo reagent was added into the assay plates using a FRD. After 30 min incubation at room temperature, the luminescence intensity in the plates was measured using a ViewLux (PerkinElmer) plate reader.
On the technique in general: In qHTS, concentration-response curves come from the screen itself.
As to `CC(=O)C1C(=O)C=C(C)OC1=O` (stereo not given), the “activity change, negative = cytotoxicity” value was 2%.
With `O=C(O)CONC(=O)c1ccccc1` the figure was -0.521%.
Under `CC(=O)CC(=O)Nc1ccc(C)cc1C` stands 4.08%; under `COC(=O)c1cccc(Cl)c1`, -1.58%; under `CO/N=C(/C(=O)N[C@@H]1C(=O)N2C(C(=O)[O-])=C(C[n+]3ccn4ncccc43)CS[C@H]12)c1nsc(N)n1`, 3.03% [at 42.5 µM].
On to `CN(C)CC/C=C1/c2ccccc2COc2ccc(CC(=O)O)cc21`, for which the “activity change, negative = cytotoxicity” value was 4.54% [at 42.5 µM].
With `CC(CO)(CO)CO` the figure was 5.75%.
Consider `C#CCN[C@@H]1CCc2ccccc21`, for which the “activity change, negative = cytotoxicity” value was -2.23% [at 42.5 µM].
Under `CN1CCOC(c2ccccc2)c2ccccc2C1` (stereo not given) stands -2% [at 42.5 µM]; under `CCCc1ccc(O)cc1`, -0.283%; under `C=C(C)c1cccc(C(C)(C)N=C=O)c1`, -1.46%.
`O=C(O)CNC(=O)CNC(=O)CNC(=O)CSC(=O)c1ccccc1`: the “activity change, negative = cytotoxicity” value is 3.88% [at 42.5 µM].
With `OCC1CCC(CO)CC1` (stereo not given) the figure was 8.37%.
With `CCN1CCCC1CN` (stereo not given), the “activity change, negative = cytotoxicity” value was 10.2% [at 42.5 µM].
As for `Cc1c(NC(=O)c2cccnc2)c(=O)n(-c2ccccc2)n1C`, the “activity change, negative = cytotoxicity” value was 1.87% [at 42.5 µM].
Regarding `CCCC(CC)c1ccccc1` (stereo not given), the “activity change, negative = cytotoxicity” value was -0.0072%.
Turning to `CCC(C)C(C)=O` (stereo not given), the “activity change, negative = cytotoxicity” value is 1%.
As to `NCc1ccc(S(N)(=O)=O)cc1`, the “activity change, negative = cytotoxicity” value was 2.77% [at 42.5 µM].
For `CCC(C)C(=O)OCCc1ccccc1` (stereo not given), the “activity change, negative = cytotoxicity” value was 0.05%.
Under `CCCCCCCCCOC(=O)c1ccccc1C(=O)OCCCCCCCCC` stands 3.95%; under `CC1=C(O)C(=O)C(C)O1` (stereo not given), 11.1%; under `O=Cc1ccccc1Cl`, 11.3%.
With `Nc1nnnn1-c1ccccc1` the figure was 5.46% [at 42.5 µM].
Under `O=NN(CCCl)C(=O)NC1CCCCC1` stands -2.21% [at 42.5 µM]; under `CC1=C(C(=O)O)N2C(=O)[C@@H](NC(=O)[C@H](N)C3=CCC=CC3)[C@H]2SC1`, 5.01% [at 42.5 µM].
Regarding `O=C(CN1CCNCC1)NC1CCCCC1`, the “activity change, negative = cytotoxicity” value was 2.55% [at 42.5 µM].
Under `COc1cc(OC)nc(O[C@H](C(=O)O)C(OC)(c2ccccc2)c2ccccc2)n1` stands -2.86% [at 42.5 µM]; under `CO[Si](CCCn1c(=O)n(CCC[Si](OC)(OC)OC)c(=O)n(CCC[Si](OC)(OC)OC)c1=O)(OC)OC`, 5.62% [at 42.5 µM].
With `O=Cc1cc2ccccc2o1` the figure was 0.646%; with `CC1(C)Cc2cccc(N)c2O1`, 2.32%; with `OC1(c2ccc(Cl)cc2)CCNCC1`, -13.8% [at 42.5 µM].
Under `CC(=O)O[Si](C)(OC(C)=O)OC(C)=O` stands 8.26%; under `COc1ccc2c(c1)c1c3n2CCN(C)C3=NCC1`, 2.9% [at 42.5 µM]; under `CC1(C)Oc2ccc(C#N)cc2[C@@H](N2CCCC2=O)[C@@H]1O`, 1.83% [at 42.5 µM].
Consider `O=C(CCCCC(=O)Nc1c(I)cc(I)c(C(=O)O)c1I)Nc1c(I)cc(I)c(C(=O)O)c1I`, for which the “activity change, negative = cytotoxicity” value was 1.27% [at 42.5 µM].
Regarding `CCOc1ccccc1OCC1CNCCO1` (stereo not given), the “activity change, negative = cytotoxicity” value is 2.3% [at 42.5 µM].
With `c1ccc2c(CC3=NCCN3)cccc2c1` the figure was -13.2% [at 42.5 µM]; with `COC(=O)CCCCC(=O)O`, 6.31%; with `Cc1ccc(N)cc1S(=O)(=O)O`, 13.3%.
Under `CC(C)NC(=O)c1ccc(C=O)cc1` stands 2.33% [at 42.5 µM].
